The source of these data is PubChem BioAssay (NCI).

Some test systems named below: DU-145 prostate; K-562 leukemia; MALME-3M melanoma; MDA-MB-231 breast; RXF 393 renal; SF-268 CNS; SF-295 CNS; SF-539 CNS; UACC-257 melanoma; M14 melanoma; HCT-15 colon; HT29 colon; SNB-75 CNS; SNB-19 CNS; U251 CNS; PC-3 prostate; SK-MEL-5 melanoma; UACC-62 melanoma; LOX IMVI melanoma; SK-MEL-28 melanoma.
Common to all, as to test: NCI-60 one-dose screen, 48 h (100 = growth as untreated, 0 = no growth, -100 = all killed)
What all share (conditions): 10 µM unless noted

The panel holds about 83,000 compounds, 20% with a hit somewhere; the sample as a whole holds those more often.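 Cell lines were cultured in 96-well plates, exposed to a single compound concentration, and assessed for percent growth 48 hours later.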 Unmarked numbers belong to inactive results. The source made the active and inactive calls. The calls were made as follows: active = growth percent below 10; inactive = the rest.

`CCCCn1c(=O)c(-c2cc(-c3ccc(Cl)cc3)nc(-c3ccc(Cl)cc3)c2)cc2cc(Cl)ccc21`: the growth with DU-145 prostate is 112%; with K-562 leukemia, 102%; in the test with MALME-3M melanoma, 104%; in the test with MDA-MB-231 breast it was 84.6%; in the test on RXF 393 renal, 118%; in the test on SF-268 CNS, 98.4%. For the same molecule, the growth in the test on SF-295 CNS was 103%; in the test on SF-539 CNS it was 103%; in the test with UACC-257 melanoma, 96.1%; in the test on M14 melanoma, 101%; with HCT-15 colon, 97.8%; in the test on HT29 colon it was 101%. Moreover, the growth was 95.4% in the test on SNB-75 CNS; 96% with SNB-19 CNS; 105% in the test on U251 CNS; 98.4% with PC-3 prostate; 107% in the test with SK-MEL-5 melanoma; 88.5% in the test on UACC-62 melanoma. In addition, the growth is 99.9% with LOX IMVI melanoma and 104% in the test with SK-MEL-28 melanoma.

For `Cc1cc(C)c(-c2c(N)cc(Br)cc2Br)c(N)c1`, the growth in the test with DU-145 prostate was 71.2%; in the test on K-562 leukemia it was 13.4%; with MALME-3M melanoma it was 26.9%; with MDA-MB-231 breast it was 56.4%; in the test with RXF 393 renal, 10.5%; in the test on SF-268 CNS, 76.1%. Besides, the growth was 36.7% in the test on SF-295 CNS; 46.9% with SF-539 CNS; 66.8% in the test with UACC-257 melanoma; 41.4% in the test with M14 melanoma; 46.5% with HCT-15 colon; 48.7% with HT29 colon. Besides, the growth in the test on SNB-75 CNS was 22.9%; with SNB-19 CNS it was 63.4%; with U251 CNS it was 37.4%; with PC-3 prostate it was 63.3%; in the test with SK-MEL-5 melanoma, 29.3%; in the test with UACC-62 melanoma it was 58%. Further, the growth in the test with LOX IMVI melanoma is 32.8%; in the test with SK-MEL-28 melanoma, 51.1%.

On to `CC(=O)CC(c1cccs1)c1c(-c2ccccc2)[nH]c2ccccc12` (stereo not given), for which the growth with DU-145 prostate was 103%; in the test with K-562 leukemia, 77.2%; with MALME-3M melanoma it was 104%; with MDA-MB-231 breast, 86.9%; in the test on RXF 393 renal it was 99.9%; in the test on SF-268 CNS, 85.6%. Also, the growth in the test with SF-295 CNS is 80.4%; in the test with SF-539 CNS, 98.9%; with UACC-257 melanoma, 103%; in the test with M14 melanoma, 94.5%; in the test on HCT-15 colon it was 80.7%; in the test on HT29 colon, 98.2%. The growth in the test with SNB-75 CNS was 40.7%; in the test with SNB-19 CNS, 96%; in the test with U251 CNS, 93.8%; with PC-3 prostate, 77.3%; in the test with SK-MEL-5 melanoma, 95.3%; in the test with UACC-62 melanoma it was 77.9%. Further, the growth in the test with LOX IMVI melanoma is 81.7%; in the test on SK-MEL-28 melanoma it was 102%.

On to `O=c1c2cccc(Cl)c2sc2c(NCCCNCCO)nc3ccccc3c12`, for which the growth with DU-145 prostate is 13.9%; with K-562 leukemia, -48.1% (active); in the test on MALME-3M melanoma, 77.8%; in the test on MDA-MB-231 breast, -25.3% (active); in the test with RXF 393 renal it was 50.3%; in the test on SF-268 CNS, 42.1%. Besides, the growth in the test on SF-295 CNS is 73.9%; in the test on SF-539 CNS it was 27.4%; with UACC-257 melanoma, 97%; in the test on M14 melanoma it was -72.7% (active); in the test on HCT-15 colon it was -24.3% (active); with HT29 colon it was -51.7% (active). In addition, the growth was 51.9% in the test on SNB-75 CNS; 45.7% in the test with SNB-19 CNS; 10.8% in the test on U251 CNS; 41.8% with PC-3 prostate; 81.8% in the test on SK-MEL-5 melanoma; 66.2% in the test on UACC-62 melanoma. For the same molecule, the growth in the test on LOX IMVI melanoma is -93.1% (active); in the test on SK-MEL-28 melanoma it was 72.1%.

On to `COc1cc(/C=C2\C(=O)Nc3ccc(Br)cc32)cc(OC)c1OC`, for which the growth with DU-145 prostate was 91.8%; with K-562 leukemia, 32.6%; with MALME-3M melanoma, 88.6%; in the test with MDA-MB-231 breast, 65.5%; in the test on RXF 393 renal, -13.6% (active); in the test on SF-268 CNS, 84%. The growth with SF-295 CNS is 68.6%; in the test with SF-539 CNS it was 85.6%; in the test with UACC-257 melanoma it was 17.2%; with M14 melanoma, 79.2%; in the test on HCT-15 colon, 38.6%; in the test on HT29 colon, 24.4%. Also, the growth with SNB-75 CNS was 36.5%; in the test on SNB-19 CNS it was 81%; with U251 CNS, 51%; with PC-3 prostate, 60.4%; in the test on SK-MEL-5 melanoma, 56.9%; in the test with UACC-62 melanoma, 51.6%. The growth was 57.2% in the test on LOX IMVI melanoma and 80.2% in the test with SK-MEL-28 melanoma.

In the case of `Cc1nn(-c2ccccc2)c(-n2ccnc2)c1/C=N/Nc1nc(-c2ccc(F)cc2)cs1`, the growth with DU-145 prostate was 87.5%; with K-562 leukemia it was 38.8%; in the test with MALME-3M melanoma, 83.2%; with MDA-MB-231 breast, 79.6%; in the test on RXF 393 renal, 88.5%; in the test on SF-268 CNS, 76.9%. In addition, the growth was 77.3% with SF-295 CNS; 87.6% in the test with SF-539 CNS; 75.6% in the test on UACC-257 melanoma; 79.7% in the test on M14 melanoma; 76.8% with HCT-15 colon; 81.2% in the test with HT29 colon. For the same molecule, the growth was 73.7% with SNB-75 CNS; 87.1% in the test with SNB-19 CNS; 74.4% in the test on U251 CNS; 65.5% in the test on PC-3 prostate; 31.4% with SK-MEL-5 melanoma; 74.9% in the test with UACC-62 melanoma. In addition, the growth is 83.7% in the test on LOX IMVI melanoma and 97.6% with SK-MEL-28 melanoma.

Turning to `c1ccc(Cc2nn3cc(-c4ccccc4)nc3s2)cc1`, the growth was 99% in the test on DU-145 prostate; 93.8% with K-562 leukemia; 111% in the test with MALME-3M melanoma; 109% with MDA-MB-231 breast; 129% with RXF 393 renal; 98% in the test with SF-268 CNS. Moreover, the growth in the test on SF-295 CNS is 97.8%; in the test on SF-539 CNS it was 106%; in the test on UACC-257 melanoma, 108%; in the test on M14 melanoma, 90.3%; in the test with HCT-15 colon, 95.1%; in the test with HT29 colon it was 94.9%. Further, the growth in the test with SNB-75 CNS was 102%; with SNB-19 CNS, 103%; in the test with U251 CNS, 107%; in the test with PC-3 prostate it was 93.7%; with SK-MEL-5 melanoma it was 101%; in the test with UACC-62 melanoma it was 82.6%. The growth in the test on LOX IMVI melanoma was 86.2%; in the test on SK-MEL-28 melanoma, 109%.

On to `CCOC(=O)c1cn2ncnc(Oc3ccc(NC(=O)NCCN4CCN(C)CC4)c(Cl)c3)c2c1C`, for which the growth with DU-145 prostate was 81.2%; with K-562 leukemia, 10.9%; in the test on MALME-3M melanoma, 28.3%; in the test on MDA-MB-231 breast, 72%; in the test with RXF 393 renal, 35.8%; in the test with SF-268 CNS it was 81.4%. The growth in the test on SF-295 CNS was 94.8%; in the test with SF-539 CNS, 78.5%; in the test on UACC-257 melanoma, -15.9% (active); in the test on M14 melanoma, -23.7% (active); with HCT-15 colon it was 39.6%; in the test on HT29 colon, 19.7%. For the same molecule, the growth in the test with SNB-75 CNS is 86.3%; in the test on SNB-19 CNS, 87.7%; with U251 CNS, 63.3%; in the test on PC-3 prostate it was 50.5%; with SK-MEL-5 melanoma, 47.6%; with UACC-62 melanoma, 34%. Besides, the growth with LOX IMVI melanoma was 66.2%; with SK-MEL-28 melanoma, 13.3%.
